# Screening results: PubChem, National Center for Advancing Translational Sciences (NCATS)
# DT40 TDP1 CPT = growth inhibition of DT40 Tdp1-/-;hTDP1 cells with camptothecin (screen for TDP1 inhibitors); chicken DT40 Tdp1-/-;hTDP1 cells + 20 nM CPT, ATP luminescence, 48 h; Potency, µM (top dose mostly 46.2 µM), hits mostly inhibitors; 12% of 420,000 active; AID 686979; note: nearly all actives have a fitted effect of over 55% in size
#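 Chicken DT40 Tdp1-/- cells complemented with human TDP1, 400 cells/well, exposed to compounds plus 20 nM camptothecin for at least 48 h at 37 C; viability read as ATP content by CellTiter-Glo luminescence.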
# IL-1B inflam inh = inflammasome signaling inhibition, IL-1 beta readout; THP-1 LPS/ATP IL-1B secretion, AlphaLISA, 16 h; hits give low values; activity change, % at 57.5 µM; 4.7% of 360,000 active; in the data active = activity change below about -50%; inconclusive = mostly about -30% to -49%
#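 THP-1 cells pretreated 1 hr with compounds (up to 57.5 uM final), then stimulated with LPS (250 ng/mL final) plus ATP (1.25 mM final); secreted IL-1B measured by AlphaLISA after 16 hr, decreased signal indicating inhibition.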
# RORgamma inh = ROR gamma (mouse) transcription inhibition; Drosophila S2 Gal4-RORgamma UAS-luciferase reporter, 20 h; 5.4% of 310,000 active; P51450; Potency, µM (series often up to 53.6 µM), hits mostly inhibitors; note: nearly all actives have a fitted effect of over 60% in size
# Target sequence (P51450 whole entry, looked up, the tested form may be a part): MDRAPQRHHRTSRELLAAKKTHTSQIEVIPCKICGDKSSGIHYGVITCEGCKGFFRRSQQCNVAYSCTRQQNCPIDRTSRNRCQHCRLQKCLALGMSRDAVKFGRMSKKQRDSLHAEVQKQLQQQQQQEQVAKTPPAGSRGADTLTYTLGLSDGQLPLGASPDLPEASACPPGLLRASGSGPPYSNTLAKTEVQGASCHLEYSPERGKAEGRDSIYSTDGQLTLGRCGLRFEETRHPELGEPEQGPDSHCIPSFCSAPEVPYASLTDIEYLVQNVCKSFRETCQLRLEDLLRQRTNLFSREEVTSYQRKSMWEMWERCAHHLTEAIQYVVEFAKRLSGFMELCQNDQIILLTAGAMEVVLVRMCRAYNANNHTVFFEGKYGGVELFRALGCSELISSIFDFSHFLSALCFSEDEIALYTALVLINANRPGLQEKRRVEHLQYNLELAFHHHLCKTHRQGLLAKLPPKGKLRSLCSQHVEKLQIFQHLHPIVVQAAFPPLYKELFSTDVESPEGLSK
#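 A Gal4/UAS one-hybrid system in insect cells: metallothionein-promoter Gal4–ROR gamma fusion plus Photinus luciferase reporter. Copper sulfate 700 uM final, 20 hr ambient incubation, luminescent detection after 10 min with reagent.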
# TDP1 cell noCPT = qHTS for Inhibitors of human tyrosyl-DNA phosphodiesterase 1 (TDP1): qHTS in cells in absence of CPT; DT40 Tdp1-/- hTDP1 cells, no CPT, ATP luminescence, 48 h; Potency, µM (titrated, usually from 46.2 µM), usual class: inhibitors; 15% of 420,000 active; AID 686978, 2013; note: nearly all actives have a fitted effect of over 55% in size
#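 A cellular qHTS used chicken DT40 cells lacking endogenous Tdp1 but carrying stably transfected human TDP1. Compounds were applied without camptothecin, and cell growth kinetics were judged by ATP-dependent luminescence after ≥48 hr.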
# ELG1 repair inh = ELG1-dependent DNA repair inhibition. HEK293T ELG1-luciferase reporter, luminescence, 16 h; DNA damage induced by 5-fluorouridine. Potency, µM (titrated, usually from 46.1 µM), most hits filed as inhibitors. 2.3% of 330,000 active. AID 504467; note: nearly all actives have a fitted effect of over 55% in size
#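 Overnight (16 hr) co-exposure of 2,000 cells/well to 5-fluorouridine and compound at 37 °C preceded detection. Luciferase was quantified via ONE-Glo luminescence; loss of signal denotes inhibition.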
# VP16 counter = inhibits Gal4-VP16 luciferase reporter, ROR gamma counter-screen; Drosophila S2 Gal4-VP16 UAS-luciferase, luminescence, 20 h; Potency, µM (doses to about 53.6 µM), usual class: inhibitors; 3.5% of 310,000 active; AID 2546;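 note: Gal4-VP16 expression switched on by copper sulfate through the metallothionein promoter; nearly all actives have a fitted effect of over 50% in size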
# Hits are given with their value; 0 = inactive; ? = inconclusive; - = not tested or not shown; [ ] = another dose, or the depositor's remark. The list is not random: actives were taken first. Their share in the collection is about 21%. Unless noted, calls come from the whole dose curve; as a rule, active = well fitted curve in the direction sought with a large enough effect; inconclusive = small, poorly fitted or top-dose-only effect, or another doubt; inactive = no such curve, though single readings can be large; an effect the other way counts as inactive or inconclusive.
SMILES,DT40 TDP1 CPT,IL-1B inflam inh,RORgamma inh,TDP1 cell noCPT,ELG1 repair inh,VP16 counter
COc1cccc(-c2cnc3c(NC(C)=O)cc(-c4cc(OC)c(OC)c(OC)c4)cn23)c1,?,0,-,?,-,-
Cc1ccc2c(c1)[C@H]1[C@H](CO2)[C@H](c2ccccc2)[C@]2(C)C(=O)N(Cc3ccc(Cl)cc3)CC(=O)N12,?,0,-,15µM,?,-
COc1ccc(NC(=O)COc2ccc(/C=C/c3cc[n+](C)cc3)cc2OC)cc1,?,-54,0,23µM,0,0
Cc1cnc(C)c(-c2cccc3c2OC(CNC(=O)/C=C/c2ccncc2)C3)n1 (configuration not stated),0[9.04 µM],-,-,?,-,-
O=C(NC(=S)Nc1ccc(Cl)cn1)c1cccs1,0,0,?,0,?,1µM
COc1cc(NC(=O)c2cccc(Cl)c2)c(OC)cc1NC(=O)CN1CCOCC1,?,0,0,?,?,0
COc1ccc(-c2cc(C(=O)O)c3ccccc3n2)c(OC)c1,0,0,0,0,0,0
O=C(Nc1ccc(S(=O)(=O)N2CCc3ccccc32)cc1)c1ccc2c(c1)OCO2,?,?,?,?,?,0[0.365 µM]
COCCNc1nc(NCCCN2CCCC2=O)c2sc(-c3ccccc3)cc2n1,?,0,-,?,-,-
OCC(O)C(O)C(O)C(O)CO (configuration not stated),-,-,0,-,-,0
O=[N+]([O-])c1ccc(/C=C/c2ccc3ccccc3n2)cc1,?,0,?,?,?,?
CCc1ccc(NC(=O)c2ccc(F)c(S(=O)(=O)NC3CCCCCC3)c2)cc1,?,-,-,21µM,-,-
COc1ccccc1S(=O)(=O)N(C)C[C@H]1OCc2cnnn2CCCC(=O)N([C@@H](C)CO)C[C@@H]1C,0,0,-,0,-,-
N=c1c(C(=O)NCc2ccc(F)cc2)cc2c(=O)n3ccccc3nc2n1Cc1ccco1,16µM,0,0,16µM,0,?
CCN(CC)C(=O)C1=C(C)N(CCCOC)C(=O)C(CC(=O)NCCCN(C)C)C1 (configuration not stated),0,0,-,0,-,-
CN(C)c1ccc(-c2nc(N(C)Cc3ccco3)c3ccccc3n2)cc1,29.1µM,-,0,16.4µM,-,0
CC(C(=O)NC1CCCc2ccccc21)N1C(=O)C2CCCCC2C1=O (configuration not stated),0,0,-,0,0,-
CCCN(CCC)CCCNC(=O)c1cn(-c2ccc(OC)cc2)c(=O)c2ccccc12,0,0,0,0,0,0
CCc1cccc(C)c1NC(=O)CCNC(=O)c1cccc(C)c1,0,0,0,0,0,0
CC1=C(C(=O)OCCNC(=O)c2ccccc2O)C(c2ccccc2[N+](=O)[O-])C(C(=O)OCC2CCCO2)=C(C)N1 (configuration not stated),18.4µM,-57.9,?,18.4µM,?,0
CC(C)(CO)NC(=O)c1cnn(-c2ncc3c(n2)-c2ccccc2CC3)c1C1CC1,0[9.04 µM],-,-,0,-,-
CN1CCN(C2=Cc3cc(Cl)ccc3Sc3cc(F)ccc32)CC1,?,-100,0,29µM,0,0
CC(C)NC(=O)NC(=O)CSc1nnc(COc2ccccc2F)n1C(C)C1CC2CCC1C2 (configuration not stated),10µM,-52,?,10µM,0,?
COc1ccc(N2C(=O)c3ccccc3NC2c2ccc(OC)c(COc3ccccc3F)c2)cc1 (configuration not stated),0,-,-,?,-,-
O=C(NCCCN1CCCCCC1)c1ccc2c(c1)sc1nc(-c3ccccc3)cn12,6.5µM,-,-,3.7µM,-,-
SMILES,DT40 TDP1 CPT,IL-1B inflam inh,RORgamma inh,TDP1 cell noCPT,ELG1 repair inh,VP16 counter
CC1=Nc2cc(C(=O)NC(C)C)ccc2Sc2ccc(C)cc21,4.6µM,-,-,4.1µM,-,-
CCC(C)n1c(SCc2ccccc2)nc2ccsc2c1=O (configuration not stated),?,0,?,20.6µM,0,0
C#CCOCCOCCOCCNc1nc(N2CCN(C(=O)CCCCCCCCCCNC(=O)Cn3cc(C[C@@H](C)O)nn3)CC2)nc(N2CCN(C(=O)CCCCCCCCCCNC(=O)[C@@H]([C@H](C)CC)n3cc(CCCCCN)nn3)CC2)n1,13µM,-105.1,-,5.8µM,?,-
C[C@H]1CN([C@@H](C)CO)S(=O)(=O)c2ccc(/C=C/c3ccccc3)cc2O[C@H]1CN(C)C(=O)NC1CCCCC1,?,-55,-,18µM,-,-
CC1(C(=O)NS(=O)(=O)c2cccc(Cl)c2)CCN1C(=O)CCc1cccs1 (configuration not stated),0,0,-,0,-,-
CCOC(=O)C1CCN(Cc2cc(Cl)c3ccccc3c2O)CC1,18µM,0,0,?,0,?
Cn1ccc2c(N(Cc3ccccc3)Cc3ccccc3)cc3c(c21)C1CCC3C1 (configuration not stated),18µM,0,-,18µM,-,-
CSc1cccc(NC(=O)c2cccc(N3CCCS3(=O)=O)c2)c1,?,-,-,18µM,-,-
Oc1ccc(NC(=S)Nc2ccc(F)cc2)cc1,0,0,0,?,0,0
COC1=C(C(=O)O)N2C(=O)[C@@H](NC(=O)[C@H](N)C3=CCC=CC3)[C@H]2SC1,0,-,-,0,-,-
Cc1ccc(C)c(NC(=O)Cn2cc(S(=O)(=O)Cc3cccc(Cl)c3)c3ccccc32)c1,16µM,-,-,?,-,-
Nc1ccc(N=Nc2ccccc2)c2cccnc12,0,0,0,0,?,0
COc1ccc(/C=C2\C(=O)NC(=S)N2C(=O)c2ccc(F)cc2)cc1,23µM,0,8.9µM,18µM,0,11µM
CN(Cc1ccon1)C(=O)c1cnn(-c2nccc(-c3ccc4c(c3)OCO4)n2)c1C1CC1,0[9.04 µM],-,-,0,-,-
CCc1ccc(NC(=O)N(Cc2cn(CC)c3ccccc23)C2CCCCC2)cc1,7.3µM,-,-,12µM,-,-
COc1cc(OC)c(C=Cc2ccncn2)c(OC)c1,0,0,-,?,-,-
COc1ccc(/C(C)=N\Nc2nc(-c3ccccc3)cc(=O)[nH]2)cc1,0,0,0,0,0,0
Cc1nnc(N2CCN(c3ccccc3F)CC2)c2c1nnn2Cc1ccccc1,?,-,-,16µM,-,-
C=CS(=O)(=O)c1ccc(Oc2ccc(S(=O)(=O)C=C)cc2)cc1,2.31µM,-104.6,3.16µM,2.31µM,2.59µM,2.24µM
Cc1sc(NC(=O)/C=C/C(=O)O)c(C(N)=O)c1-c1ccc(C(C)(C)C)cc1,23µM,-91,?,?,0,0
CCOC(=O)c1ccc(NC(=O)CSc2nnc(CCc3ccc(C)o3)n2-c2ccccc2)cc1,?,?,?,?,0,14.1µM
N=C(N)SCc1ccccn1,?,0,0,0,?,0
Cc1nc2ccc(NS(=O)(=O)c3c(F)cccc3F)cc2s1,16µM,0,-,16µM,?,-
CC1(C)CC2(C)OC2C2(C1)N=NC(=Nc1ccccc1)O2 (configuration not stated),4.1µM,-99,-,4.1µM,-,-
